Bioassay records from PubChem.
Compounds with a hit are over-represented: about 2.6% of the library has one in this group of screens.
TWEAK Fn14 block = blocks TWEAK-Fn14 interaction in a reporter cell assay. TWEAK-stimulated Fn14 reporter cells, luciferase luminescence, 8 h. 360,000 compounds, 2% hits. inhibition, % at 10 µM; in the data active means inhibition above about 50%
TROY NFkB inh = TROY signaling inhibition; Q293 LMP1-TROYcd NF-kB luciferase reporter, 4 h; inhibition, % at 10 µM; 360,000 compounds, 0.98% hits; AID 1347056;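 active means compounds whose plate-normalised and pattern-corrected inhibition of the luciferase reporter signal at the single screening dose is 50% or more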
KKLEB cytotox = CF airway cell cytotoxicity counter-screen; KKLEB CF airway cells viability, ATPlite luminescence, overnight; active compounds read low; cells stimulated with P. aeruginosa culture filtrate; activity change (cytotoxicity), % at 5 µM; 360,000 compounds, 0.36% hits;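 active means corrected activity change at or below -50% at 5 µM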
EWS-Fli inh = inhibitors of EWS/Fli oncoprotein transcriptional activity; 350,000 compounds, 0.67% hits; A673 NR0B1-luciferase reporter, viability-normalised; inhibition, % at 12.6 µM; AID 651661;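 active means mean inhibition of at least 50% after viability correction, with every replicate also passing that limit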;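 further: firefly luciferase signal divided by Alamar Blue viability fluorescence both relative to DMSO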
CF NFkB inh = inhibitors of cystic fibrosis induced NF-kB. AID 588850. 360,000 compounds, 0.86% hits. inhibition, % at 5 µM. KKLEB NF-kB-GFP reporter, PAF-induced, GFP fluorescence overnight;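 active means at least 50% inhibition at 5 µM, scaled per plate between neutral and stimulator controls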;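 further: PAF is a Pseudomonas aeruginosa culture filtrate used as stimulus; plate controls were PAF-stimulated DMSO wells for no effect and unstimulated DMSO wells for full effect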
LGR2 antag = blocks bursicon-induced cAMP signaling via Drosophila LGR2; HEK293 LGR2, CRE-luciferase, bursicon-stimulated, 4 h; inhibition, % at 9.99 µM; 380,000 compounds, 0.35% hits; AID 720647;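 active means drop in luminescence signal, shown as inhibition above about 50% in the replicate tests, limit read from the data, passing the limit was not always enough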;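 further: agonist challenge used bursicon conditioned medium at about half maximal strength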
Active calls of the source: *.

`O=C(COC(=O)c1ccccc1)Nc1ncc([N+](=O)[O-])s1` gave TWEAK Fn14 block 19, TROY NFkB inh -16, KKLEB cytotox 23, EWS-Fli inh -22, CF NFkB inh 8 and LGR2 antag -28.
`Cc1nn(-c2ccccc2)c(Cl)c1/C=N/NC(=O)c1ccn[nH]1` gave TWEAK Fn14 block 50*, TROY NFkB inh -16, KKLEB cytotox -13, EWS-Fli inh -43, CF NFkB inh -5 and LGR2 antag -45.
Cn1cc(C=O)c(-c2ccc3c(c2)OCCCO3)n1 was read as TWEAK Fn14 block 71*, TROY NFkB inh 25, KKLEB cytotox -14, EWS-Fli inh -70, CF NFkB inh 6 and LGR2 antag 11.
O=C(O)CN1C(=O)/C(=C\c2cc(Br)ccc2OCc2ccc(Cl)cc2Cl)SC1=S was read as TWEAK Fn14 block 3, TROY NFkB inh 87*, KKLEB cytotox 8, CF NFkB inh -6 and LGR2 antag 2.
`C[C@@H]1CN([C@@H](C)CO)C(=O)c2cc(NC(=O)c3ccncc3)ccc2O[C@@H]1CN(C)C(=O)NC1CCCCC1` gave EWS-Fli inh -5 and LGR2 antag 12.
Screening CS(=O)(=O)Nc1ccc2c(c1)[C@@H]1C[C@@H](CC(=O)NCCN3CCCCC3)O[C@H](CO)[C@@H]1O2 returned EWS-Fli inh -9 and LGR2 antag -72.
`Cc1cccc(NS(=O)(=O)c2ccc3[nH]c(=O)cc(C(=O)OC(C)C(=O)Nc4ccc([N+](=O)[O-])cc4)c3c2)c1` (stereo not given) gave TWEAK Fn14 block -8, TROY NFkB inh 51*, KKLEB cytotox -6, EWS-Fli inh -3, CF NFkB inh -3 and LGR2 antag -9.
O=C(Nc1ccc2c(c1)CCC2)c1ccc(F)cc1 was read as TWEAK Fn14 block 20, TROY NFkB inh -48, KKLEB cytotox -7, CF NFkB inh 10 and LGR2 antag 29.
C[C@H]1CN([C@@H](C)CO)C(=O)c2cc(C#CCc3ccccc3)cnc2O[C@H]1CN(C)C(=O)C1CCC1 was read as EWS-Fli inh -11 and LGR2 antag 6.
CCc1nc(Nc2cccc(O)c2)c2oc3ccccc3c2n1 was read as TWEAK Fn14 block 70*, TROY NFkB inh 76*, KKLEB cytotox 5 and CF NFkB inh 12.
Cc1ccc(-c2c(C)sc(NC(=O)C3C4CCC(O4)C3C(=O)O)c2C(=O)OC(C)C)cc1 (stereo not given) was read as TWEAK Fn14 block -7, TROY NFkB inh -5, KKLEB cytotox 2, CF NFkB inh 1 and LGR2 antag 7.
N#C/C(=C/c1ccc(Sc2nc3ccccc3[nH]2)o1)c1cccc(F)c1 was read as TWEAK Fn14 block 10, TROY NFkB inh 55*, KKLEB cytotox -21, CF NFkB inh 7 and LGR2 antag 13.
For Cn1c2ccccc2c(=O)c2cc(C#Cc3cccc(N)c3)ccc21 the results were TWEAK Fn14 block -117, TROY NFkB inh -52, KKLEB cytotox 0 and CF NFkB inh -124.
`CCN(CC)C(=O)[C@H]1C[C@H](CC(=O)NCC23CC4CC(CC(C4)C2)C3)C(=O)N2CCc3c([nH]c4ccc(Cl)cc34)[C@]12C` gave TWEAK Fn14 block 54*, TROY NFkB inh 45, KKLEB cytotox -6, EWS-Fli inh -1, CF NFkB inh 25 and LGR2 antag 14.
`Cc1cccc(CS(=O)(=O)Cc2ccc(C(=O)NC(C)c3ccccc3)o2)c1` (stereo not given) gave TWEAK Fn14 block 0, TROY NFkB inh -10, KKLEB cytotox 4, CF NFkB inh 3 and LGR2 antag -2.
For Cc1cccc(NC(=O)CNC(=O)[C@H](CCc2ccccc2)NC(=O)[C@H]2O[C@@H](n3cnc4c(N)ncnc43)[C@H](O)[C@@H]2O)c1C the results were EWS-Fli inh -11 and LGR2 antag -8.
Screening O=C(Nc1ccc2oc(-c3ccccc3F)nc2c1)c1ccc2c(c1)OCCO2 returned TWEAK Fn14 block 72*, TROY NFkB inh 60*, KKLEB cytotox 10, EWS-Fli inh -39 and CF NFkB inh -13.
Cc1ccc(-c2cc3onc(-c4ccccc4)c3c(=O)n2C)cc1 was read as TWEAK Fn14 block 102*, TROY NFkB inh 89*, KKLEB cytotox -32, EWS-Fli inh 80*, CF NFkB inh -2 and LGR2 antag 85*.
Screening COc1ccc(F)cc1-c1cc(NC=O)c2ncc(-c3cccc(C(=O)N(C)C)c3)n2c1 returned TWEAK Fn14 block 14, TROY NFkB inh -10, KKLEB cytotox -11, EWS-Fli inh 15, CF NFkB inh 12 and LGR2 antag 0.
Screening COc1ccc(C[C@@H]2OC3(C=CC(=O)C=C3)O[C@H]2Cc2ccc(OC)cc2)cc1 returned TWEAK Fn14 block 106*, TROY NFkB inh 85*, KKLEB cytotox -78* and CF NFkB inh 85*.
`O=C(Nc1cccc(Cl)c1)C1C2CCC3C(CCC21)C3(Cl)Cl` (stereo not given) gave TWEAK Fn14 block 62*, TROY NFkB inh 44, KKLEB cytotox -50, CF NFkB inh 43 and LGR2 antag 2.
For COc1cccc(C(=O)Nc2cccc(-c3nc4ncccc4o3)c2C)c1 the results were TWEAK Fn14 block 9, TROY NFkB inh 27, KKLEB cytotox 0 and CF NFkB inh -17.
CNC(=O)OCc1nc(SSC(C)(C)C)n(C)c1COC(=O)NC was read as TWEAK Fn14 block 89*, TROY NFkB inh -8, KKLEB cytotox -75*, EWS-Fli inh 67*, CF NFkB inh 78* and LGR2 antag -5.
Screening CN1CCN(CCCNC(=O)c2ccc(/C=C3\Oc4ccccc4N(Cc4ccccc4F)C3=O)cc2)CC1 returned TWEAK Fn14 block -67, TROY NFkB inh -5, KKLEB cytotox -19, EWS-Fli inh 20, CF NFkB inh 19 and LGR2 antag -12.
Screening C/C(=N\Nc1ccc(Cl)c(C(=O)O)c1)c1cccc2ccccc12 returned TWEAK Fn14 block 0, TROY NFkB inh -32, KKLEB cytotox 3, EWS-Fli inh -34, CF NFkB inh 0 and LGR2 antag 7.
`COc1ccccc1/C=C1\SC(=S)N(CCC(=O)NC2=NCCS2)C1=O` gave TWEAK Fn14 block 25, TROY NFkB inh 28, KKLEB cytotox 12, EWS-Fli inh 15 and CF NFkB inh -13.
Screening Cc1noc(C)c1S(=O)(=O)Nc1cccc2c1O[C@H](CN(C)Cc1ccc(C(=O)O)cc1)[C@H](C)CN([C@H](C)CO)C2=O returned EWS-Fli inh -5 and LGR2 antag -2.
`CN=c1scc(C)n1/N=C/c1ccc(O)cc1O` gave TWEAK Fn14 block 64*, TROY NFkB inh -24, KKLEB cytotox -13 and CF NFkB inh -8.
`COc1ccc(Cc2nc(-c3ccncc3)no2)cc1` gave TWEAK Fn14 block 36, TROY NFkB inh 50*, KKLEB cytotox 0, EWS-Fli inh -8, CF NFkB inh -2 and LGR2 antag -10.
`O=C(/C=C/c1ccccc1)c1ccc(NC2=NCCCS2)cc1` gave TWEAK Fn14 block 39, TROY NFkB inh 11, KKLEB cytotox -22, EWS-Fli inh -48, CF NFkB inh 19 and LGR2 antag -17.
